Test results taken from PubChem BioAssay (Tox21).
Inconclusive results are not listed. Unmarked numbers belong to inactive results. Active and inactive are the calls of the source. Calls follow the shape of the dose curve; as a rule, active = well fitted cell-killing curve with a large enough effect in the repeat runs; inconclusive = weak or mixed curves, or effect the other way; inactive = flat fitted curve, though single readings scatter.

Assay: qHTS assay to identify small molecule agonists of the sonic hedgehog signaling (Shh) pathway - cell viability counter screen (AID 1259366); also: nearly all actives have a fitted effect of over 50% in size
Conditions: NIH/3T3 Gli1-Luc viability, CellTiter-Fluor, 24 h; series mostly up to 92.4 µM; viability change, negative = cytotoxic: at the top concentration
In short: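 After a 4hr attachment at 37C, NIH/3T3 cells bearing an integrated Gli1-driven luciferase reporter were dosed with compounds. Treatment lasted 24hr, with the final hour including CellTiter-Fluor for a fluorescence viability measurement.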
% is scaled to controls: 0 for no effect and ±100 for the full control effect; potency is read from the fitted curve at half-maximal effect.

| Compound | viability change, negative = cytotoxic | Potency |
| --- | --- | --- |
| CC1OC(=O)C(C)OC1=O (centres undefined) | -5.55% |  |
| CC(C)Cc1ccc(C(C)C(=O)OCc2ccccn2)cc1 (centres undefined) | 16.9% [at 42.5 µM] |  |
| CCOc1ccc(O)cc1 | 0.619% |  |
| CC(=O)c1cccc([N+](=O)[O-])c1 | 1.71% |  |
| CC1CCC(=O)C1=O (centres undefined) | 0.639% |  |
| O=C(O)c1ccco1 | -4.62% |  |
| CN1Cc2cc(C(=O)N3CCC(C4CCNCC4)CC3)ccc2NC(CC(=O)O)C1=O (centres undefined) | -0.327% [at 42.5 µM] |  |
| CCOc1ccc(N)c([N+](=O)[O-])c1 | -15.9% |  |
| Nc1ccc([N+](=O)[O-])c(C(F)(F)F)c1 | 1.57% [at 42.5 µM] |  |
| CCCCCCCCCCO[C@@H]1O[C@H](CO)[C@@H](O)[C@H](O)[C@H]1O | 0.0726% |  |
| O=P(O)(OCc1ccccc1)OCc1ccccc1 | 1.8% |  |
| C=CC1CC2C=CC1C2 (centres undefined) | -0.848% |  |
| Brc1c2ccccc2c(Br)c2ccccc12 | 2.56% [at 8.39 µM] |  |
| Brc1c2ccccc2cc2ccccc12 | 0.721% |  |
| O=C(OCCc1ccccc1)c1ccccc1 | -6.03% |  |
| CCC(CC)Nc1ccc(C)c(C)c1 | -0.961% |  |
| COc1ccc(C(=O)c2ccc(OC)cc2O)c(O)c1 | 0.713% |  |

| Compound | viability change, negative = cytotoxic | Potency |
| --- | --- | --- |
| c1ccc(C(O[C@H]2CCCN(CCc3ccc4c(c3)OCO4)C2)c2ccccc2)cc1 | 2.57% [at 42.5 µM] |  |
| C[C@@H]1C[C@H]2[C@@H]3CCC4=CC(=O)C=C[C@]4(C)[C@@]3(F)[C@@H](O)C[C@]2(C)[C@@]1(O)C(=O)COC(=O)c1ccncc1 | 12.7% [at 42.5 µM] |  |
| CCCCCCCCCOS(=O)(=O)O | 0.0836% |  |
| C/C=C(/C(=C/C)c1ccc(OC(C)=O)cc1)c1ccc(OC(C)=O)cc1 | -0.204% [at 42.5 µM] |  |
| ClCCOCCOCCCl | 1.97% |  |
| O=C1CCC(=O)O1 | -0.372% |  |
| C=C1[C@H]2CC[C@@H]3[C@H]2C(C)(C)CCC[C@]13C | 1.04% |  |
| COC(C)OC | -0.791% |  |
| Cc1oc(-c2ccccc2)nc1CCOc1cccc2c1ccn2CCC(=O)O |  | 21.7 µM (active) |
| C[N+](C)(C)CCOC(=O)CCC(=O)OCC[N+](C)(C)C | 1.49% [at 42.5 µM] |  |
| CCCC(=O)Nc1ccc(O)c(C(C)=O)c1 | 0.466% [at 42.5 µM] |  |
| CCCCc1nc2cccnc2n1Cc1ccc(-c2ccccc2-c2nnn[nH]2)cc1 |  | 15.4 µM (active) |
| CC1=CC=C(C(C)C)CC1 | 0.819% |  |
| C=CCOc1ccccc1OCC(O)CNC(C)C (centres undefined) | -3.22% [at 42.5 µM] |  |
| c1cc(CCCc2ccncc2)ccn1 | 12.4% |  |
| Cc1cc(C(=O)O)ccc1[N+](=O)[O-] | 0.895% |  |
| CN(C)c1ccc(CCO)cc1 | 1.36% |  |
